Compound activity deposited in PubChem by National Center for Advancing Translational Sciences (NCATS).
Shown are actives, neighbours in structure and some others; about 11% of the full set was active somewhere.
BAZ2B inh: BAZ2B (human) inhibition. AlphaScreen BAZ2B-H3K14Ac peptide displacement. 4.4% of 360,000 active. Q9UIF8. Potency, µM (highest dose often 114 µM), for inactives: at the top dose activity change, negative = inhibition, usual class: inhibitors. AID 504333; note: % is set by controls: 0 for no effect and ±100 for the full control effect; nearly all actives have a fitted effect of over 60% in size
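Protein-peptide AlphaScreen: BAZ2B 50 nM, b-H3K14Ac 50 nM, 1x PBS pH 7.4 + 0.01% Tween-20. Preincubation 30 min RT; cpd 30 min RT (top 110 uM); beads 20 min RT, light-protected.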
HP1b chromo inh: blocks HP1-beta chromodomain binding to methylated histone tails; AID 540317; P83916; AlphaScreen HP1-beta / biotin-H3K9me3 peptide binding; Potency, µM (doses to about 114 µM), for inactives: top-dose activity change, negative = inhibition, most hits filed as inhibitors; 0.56% of 390,000 active; note: nearly all actives have a fitted effect of over 70% in size
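HP1-beta protein (50 nM final) preincubated 30 min at room temperature with biotinylated H3(1-18)K9me3 peptide (50 nM) in PBS pH 7.4, 0.01% Tween-20, then compound added for 30 min. AlphaScreen streptavidin donor/nickel chelate acceptor beads (10 ug/mL final), 30 min dark, luminescence read.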
PLK1 PBD inh: PLK1 (human) polo-box domain binding inhibition; 2.8% of 360,000 active; AID 720504; P53350; Plk1 PBD binding of FITC phosphopeptide, fluorescence polarization; Potency, µM, for inactives: max response, negative = inhibition, usual class: inhibitors; note: series mostly up to about 57 µM; % is set by controls: 0 for no effect and ±100 for the full control effect; nearly all actives have a fitted effect of over 65% in size
JMJD2A Tudor: blocks the human JMJD2A Tudor domain. O75164. AlphaScreen JMJD2A-Tudor / H3K4me3 peptide binding. Potency, µM (highest dose often 114 µM), without a hit: at the top dose activity change, negative = inhibition, usual class: inhibitors. 4.4% of 390,000 active; note: % is set by controls: 0 for no effect and ±100 for the full control effect; nearly all actives have a fitted effect of over 50% in size
Target sequence (O75164 whole entry, looked up, the tested form may be a part): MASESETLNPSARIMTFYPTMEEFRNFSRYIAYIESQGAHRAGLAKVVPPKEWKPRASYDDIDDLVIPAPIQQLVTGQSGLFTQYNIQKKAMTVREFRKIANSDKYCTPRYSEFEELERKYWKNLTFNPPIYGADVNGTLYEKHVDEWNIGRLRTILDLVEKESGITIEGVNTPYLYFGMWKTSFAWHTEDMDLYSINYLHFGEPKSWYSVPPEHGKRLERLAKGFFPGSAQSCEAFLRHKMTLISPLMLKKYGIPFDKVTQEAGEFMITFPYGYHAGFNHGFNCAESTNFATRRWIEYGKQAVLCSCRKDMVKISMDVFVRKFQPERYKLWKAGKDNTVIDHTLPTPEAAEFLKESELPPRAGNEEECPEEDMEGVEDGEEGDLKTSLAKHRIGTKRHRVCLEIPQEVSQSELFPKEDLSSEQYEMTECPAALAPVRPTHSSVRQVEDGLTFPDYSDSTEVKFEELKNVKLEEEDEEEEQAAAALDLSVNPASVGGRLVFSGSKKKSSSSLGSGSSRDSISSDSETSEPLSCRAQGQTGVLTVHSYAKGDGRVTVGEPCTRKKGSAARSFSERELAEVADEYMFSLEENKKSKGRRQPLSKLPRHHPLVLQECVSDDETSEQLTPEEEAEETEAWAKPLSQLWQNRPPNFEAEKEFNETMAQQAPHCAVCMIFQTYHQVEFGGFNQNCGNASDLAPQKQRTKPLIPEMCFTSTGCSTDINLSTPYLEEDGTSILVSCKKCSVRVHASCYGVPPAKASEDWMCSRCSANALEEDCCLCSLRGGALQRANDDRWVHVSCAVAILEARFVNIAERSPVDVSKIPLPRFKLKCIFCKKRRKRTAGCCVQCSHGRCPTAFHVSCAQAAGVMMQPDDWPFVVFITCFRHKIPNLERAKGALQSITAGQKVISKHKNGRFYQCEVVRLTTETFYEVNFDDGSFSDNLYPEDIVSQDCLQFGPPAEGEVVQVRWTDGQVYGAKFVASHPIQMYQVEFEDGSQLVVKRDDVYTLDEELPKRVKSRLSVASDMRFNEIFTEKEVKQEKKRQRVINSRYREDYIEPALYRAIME
VDR inh: vitamin D3 receptor (human) inhibition; P11473; Potency, µM, for the others: max response, negative = inhibition, usual class: inhibitors; AID 504847; 0.93% of 400,000 active; VDR-SRC2-3 peptide fluorescence polarization, 2 h; note: % is set by controls: 0 for no effect and ±100 for the full control effect
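Reagent solutions, kept cold and dark, are dispensed first; compounds are then pinned in at 23 nl, plates briefly spun, and incubated 2 h at ambient temperature. Inhibition of VDR–SRC2-3 peptide binding is read by fluorescence polarization.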
G9a block: blocks human histone lysine methyltransferase G9a. 8.8% of 350,000 active. G9a H3K9 monomethylation, AlphaScreen, 2 h. Q96KQ7. AID 504332. Potency, µM (series often up to 102 µM), without a hit: at the highest dose activity, negative = inhibition, hits mostly inhibitors; note: % is set by controls: 0 for no effect and ±100 for the full control effect; nearly all actives have a fitted effect of over 75% in size
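G9a (20 nM) preincubated 15 min RT with compounds, then 500 nM biotinylated H3K9 peptide and 20 uM SAM added; 2 h RT reaction. Monomethyl-H3K9 product detected by AlphaScreen with anti-H3K9me1 antibody, streptavidin donor and anti-rabbit IgG acceptor beads.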
Active calls of the source: *; ? = inconclusive; · = no result shown; ! = not active in a repeat; [ ] = another dose, or the depositor's remark. Calls come from the whole dose curve; as a rule, active = well fitted curve in the direction sought with a large enough effect; inconclusive = small, poorly fitted or top-dose-only effect, or another doubt; inactive = no such curve, though single readings can be large; an effect the other way counts as inactive or inconclusive. Potency is the fitted concentration of half-maximal effect.

SMILES | BAZ2B inh | HP1b chromo inh | PLK1 PBD inh | JMJD2A Tudor | VDR inh | G9a block
COc1cc(/C=C/C(=O)NC(=O)c2ccccc2O)ccc1O | -20% | 11% | -3% | -12% | 1% | 25%
CNC(=S)N(Cc1ccc(OC)cc1)Cc1cc2ccc(C)cc2[nH]c1=O | -16% | ? | 24µM* | -14%[11.4 µM] | 3% | -3%
O=C1C=CC2(O[C@H](c3ccccc3)[C@@H](c3ccccc3)O2)[C@H](Sc2ccccc2O)C1 | · | ? | 2.4µM* | 79µM* | 10µM* | ·
CCOC(=O)c1c(C)n(C)c2ccc(OC)c(NC(=O)CN3CCSCC3)c12 | 6% | 37% | -6% | -9% | -16% | -4%[12.7 µM]
NC(=O)[C@@H]1CCCN1C(=O)C(Cc1cnc[nH]1)NC(=O)C1CCC(=O)N1 (stereo partly drawn) | · | · | · | · | 4% | ·
CCOc1ccc(OCCC(=O)OCC(=O)NC(C)c2ccccc2)cc1 (stereo not drawn) | -8% | 31% | -2% | -11% | 0% | 10%[0.501 µM]
COCCNC(=O)C1(C)CCCN(C(=O)c2ccccc2F)C1 (stereo not drawn) | · | · | 2% | · | · | ·
CCCC(c1nnnn1Cc1ccco1)N1CCN(C2CCCC2)CC1 (stereo not drawn) | ? | 2% | -9% | ? | 2% | 50µM*
COc1cc(C2NC(=O)N(C)C3=C2C(=O)CCC3)cc(OC)c1OC (stereo not drawn) | 9% | 25% | -8% | -12% | 0% | -9%
CN(C)CCOC(C)(c1ccccc1)c1ccccn1 (stereo not drawn) | 0% | 8% | -18% | -7% | ? | 10µM*!
COc1cccc(C2CC(c3cccc(NS(C)(=O)=O)c3)=NN2C(=O)c2ccccc2)c1OC (stereo not drawn) | -25% | 15% | -11% | -20% | 2% | -42%[59 µM]
COc1ccc(NC(=O)CCl)cn1 | 79µM* | · | · | · | · | 28µM*
CC1(C)Cc2c(c(N3CCOCC3)nc3sc(C(=O)Nc4ccc(Cl)cc4)c(N)c23)CO1 | 3% | -18% | -18% | -33% | 1% | 10µM*!
COc1ccc(CCNCC2C(Oc3ccc(Cl)cc3)C(=O)N2c2ccccc2C)cc1OC (stereo not drawn) | ? | 6% | -10% | ? | -9% | 45µM*
CN1CCCN(CC(O)COCc2cccs2)CC1 (stereo not drawn) | 12% | 21% | -1% | -12% | 6% | 40µM*
COc1ccc(-c2cc(C(=O)Nc3ccc(S(=O)(=O)Nc4onc(C)c4C)cc3)c3ccccc3n2)cc1OC | ? | 13%[57 µM] | -28% | -13% | -17% | ·
COCCSc1nnc(NC(=O)C2CC(=O)N(c3ccccc3)C2)s1 (stereo not drawn) | -14% | 9% | -4% | -6% | -2% | -21%
Cc1cccc(N=C2NC(=O)/C(=C/c3cccs3)S2)c1 | -4% | -2% | -19% | -30% | -2% | 2%[59 µM]
O=C(O)c1ccc(-n2c(-c3cc(-c4ccco4)[nH]n3)n[nH]c2=S)cc1 | 45µM* | 12% | 0% | 20µM* | -5% | 4%[0.501 µM]
C/C(=N\NC(=O)c1ccncc1)c1ccc(N(C)C)cc1 | -2% | -10% | 27µM* | 18µM* | 7% | -6%
COc1ccc(S(=O)(=O)NCCOc2cccc3cccnc23)cc1OC | -15% | 28% | -1% | -7% | 13% | 9%
O=C(NCCN1C(=O)S/C(=C\c2ccc(F)cc2)C1=O)C1CCN(S(=O)(=O)c2cccs2)CC1 | -3% | -10% | 27µM* | ? | ? | -4%
CCOc1ccc(-n2cnc3sc(C)c(C)c3c2=O)cc1 | -4% | 51% | -4% | -13% | 17% | ·
CSc1nc(O)c(C(c2ccc(C)cc2)c2c(O)nc(SC)[nH]c2=O)c(=O)[nH]1 | -21% | 15% | ? | -15% | ? | 40µM*
Cc1ccsc1C(=O)N1CCN(S(=O)(=O)c2cccc(F)c2)CC1 | 7% | -14% | -5% | -17% | -6% | 28µM*
SMILES | BAZ2B inh | HP1b chromo inh | PLK1 PBD inh | JMJD2A Tudor | VDR inh | G9a block
NS(=O)(=O)c1ccc(N=Nc2c(O)ccc3ccccc23)cc1 | ? | -12% | 5% | -28% | 3% | 35µM*
O=C(Nc1nnc(-c2ccncc2)o1)c1ccccc1 | 10µM* | 14% | 7.5µM* | 8.9µM* | ? | -38%
CCc1ccc2[nH]c(C(=O)Nc3ccc(Br)c(C)n3)cc2c1 | -20% | 36% | -1% | -25% | 11% | 45µM*
CCOC(=O)C1CCN(C(=O)C2COc3ccccc3O2)CC1 (stereo not drawn) | 0% | 26% | -9% | -5% | 2% | -42%
O=Nc1c(O)ccc2cc(S(=O)(=O)O)ccc12 | · | 9% | -17% | 2.8µM* | 79µM* | ·
O=C1c2cc(O)cc(O)c2OC[C@@H]1c1ccc(O)c(O)c1 | · | · | · | · | -2% | ·
CN(C)S(=O)(=O)c1ccc(NC(=O)CSc2nnc(-c3ccco3)o2)cc1 | · | 29% | -8% | -7% | -5% | ·
CSC1=NCCN1C(=O)C(C)Oc1ccccc1 (stereo not drawn) | -4% | 19% | 30µM* | -26% | -20% | 9%[59 µM]
CCc1ccc2c(c1)NC(=O)C2(C)Cc1ccccc1OC (stereo not drawn) | · | · | 1% | · | · | ·
Cc1cccc(N(CC(=O)Nc2ccccc2C(F)(F)F)S(=O)(=O)c2ccccc2)c1C | -3% | 20% | · | -16% | 19% | -33%[59 µM]
COc1ccc(-c2c(C3C4C=CCCC4(C)C(=O)N3Cc3ccccc3)ccc3ccccc23)cc1 (stereo not drawn) | · | -15% | · | -32% | -6% | ·
CC(NC(=O)CCCCCN1C(=O)c2ccccc2C1=O)c1ccc2c(c1)CCCC2 (stereo not drawn) | 5% | 10% | -2% | -35% | -5% | 8.9µM*
COc1ccc(C(=O)NNC(=S)NC(=O)c2ccc(OC)cc2)cc1 | 2% | 54% | -2% | -22% | -5% | ·
CCCOc1ccc(C(=O)CCN2CCN(C(=O)OCC)CC2)cc1 | -27% | 19% | 15µM* | -23% | 45µM* | 10µM*
CC(=NNS(=O)(=O)c1cccc([N+](=O)[O-])c1)c1ccc(-n2ccnc2)cc1 | · | 0% | 19µM* | -24% | -22% | ·
O=C(O)c1[nH]c2ccccc2c1C(c1cc(Cl)cc([N+](=O)[O-])c1O)c1c(C(=O)O)[nH]c2ccccc12 | ? | -15% | 7.5µM* | ? | 79µM* | ·
O=C(CCS(=O)(=O)c1cc(Br)cc2c1N(C(=O)C1CC1)CC2)NCc1ccccc1Cl | -4% | 7% | · | -17% | -4% | 10%[59 µM]
COc1ccccc1NS(=O)(=O)c1cc(NC(=O)c2cccs2)ccc1N1CCCCC1 | -21% | -6% | -7% | -19% | 8% | -12%[59 µM]
C=CCOC(/C=C/c1ccccc1)C[Si](C)(C)C (stereo not drawn) | · | 0% | · | -18% | ? | ·
C/C(=N/NC(=O)Cc1cccs1)c1ccco1 | -2% | ? | ? | ? | ? | 5%[59 µM]
